According to the supplement of paper PMC8728848:
Many of the other results were omitted from the sample, so the strongest signals are more common in it than they were.

Key:
Test in all cases: glycan array binding signal (z-score within array); higher = stronger binding
Conditions in all cases: glycan notation: IUPAC condensed, linker removed
[1] = molecular target: Fuc(a1-2)Gal(b1-3)GalNAc(a1-3)[Fuc(a1-2)]Gal(b1-4)Glc
Method in brief: (§1)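 The binding signal is a Z-score computed within each array and averaged over linkers. Arrays of the same protein sequence at different concentrations or buffers were also averaged together. Data originate from 3228 arrays in the Consortium for Functional Glycomics database, kept only where the protein sequence was available.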

[2] = molecular target: Fuc(a1-2)Gal(b1-3)GalNAc(a1-3)[Fuc(a1-2)]Gal(b1-4)GlcNAc
Method in brief: as §1

[3] = molecular target: Fuc(a1-2)Gal(b1-3)GalNAc(b1-4)[Neu5Ac(a2-3)]Gal(b1-4)Glc
Method in brief: as §1

[4] = molecular target: Fuc(a1-2)Gal(b1-3)GlcNAc(b1-3)[Fuc(a1-2)Gal(b1-3)GlcNAc(b1-6)]GalNAc
Method in brief: as §1

[5] = molecular target: Fuc(a1-2)Gal(b1-4)GlcNAc(b1-2)[Fuc(a1-2)Gal(b1-4)GlcNAc(b1-4)]Man(a1-3)[Fuc(a1-2)Gal(b1-4)GlcNAc(b1-2)Man(a1-6)]Man(b1-4)GlcNAc(b1-4)GlcNAc
Method in brief: as §1

[6] = molecular target: Fuc(a1-2)Gal(b1-4)GlcNAc(b1-3)Gal(b1-4)GlcNAc(b1-2)Man(a1-3)[Fuc(a1-2)Gal(b1-4)GlcNAc(b1-3)Gal(b1-4)GlcNAc(b1-2)Man(a1-6)]Man(b1-4)GlcNAc(b1-4)GlcNAc
Method in brief: as §1

[7] = molecular target: Fuc(a1-2)Gal(b1-4)GlcNAc6S
Method in brief: as §1

[8] = molecular target: Fuc(a1-2)Gal(b1-4)[Fuc(a1-3)]GlcNAc(b1-2)[Fuc(a1-2)Gal(b1-4)[Fuc(a1-3)]GlcNAc(b1-4)]Man(a1-3)[Fuc(a1-2)Gal(b1-4)[Fuc(a1-3)]GlcNAc(b1-2)Man(a1-6)]Man(b1-4)GlcNAc(b1-4)GlcNAc
Method in brief: as §1

[9] = molecular target: Fuc(a1-2)[Gal(a1-3)]Gal(b1-3)GalNAc
Method in brief: as §1

[10] = molecular target: Fuc(a1-2)[Gal(a1-3)]Gal(b1-4)[Fuc(a1-3)]GlcNAc
Method in brief: as §1

[11] = molecular target: Fuc(a1-3)[Gal(b1-4)]GlcNAc(b1-3)Gal(b1-3)[Fuc(a1-4)]GlcNAc
Method in brief: as §1

Gal(a1-3)Gal(b1-3)GlcNAc = molecular target: Gal(a1-3)Gal(b1-3)GlcNAc
Method in brief: as §1

Gal(a1-3)GalNAc = molecular target: Gal(a1-3)GalNAc
Method in brief: as §1

[12] = molecular target: Gal(b1-3)GalNAc(a1-3)[Fuc(a1-2)]Gal(b1-4)Glc
Method in brief: as §1

[13] = molecular target: Gal(b1-3)GalNAc(a1-3)[Fuc(a1-2)]Gal(b1-4)GlcNAc
Method in brief: as §1

[14] = molecular target: Gal(b1-3)GlcNAc(b1-3)Gal(b1-4)[Fuc(a1-3)]GlcNAc
Method in brief: as §1

[15] = molecular target: Gal(b1-3)GlcNAc(b1-6)GalNAc
Method in brief: as §1

Gal(b1-4)Glc6S = molecular target: Gal(b1-4)Glc6S
Method in brief: as §1

[16] = molecular target: Gal(b1-4)GlcNAc(b1-2)Man(a1-6)[GlcNAc(b1-2)Man(a1-3)]Man(b1-4)GlcNAc(b1-4)GlcNAc
Method in brief: as §1

[17] = molecular target: Gal(b1-4)GlcNAc(b1-2)[Gal(b1-4)GlcNAc(b1-4)]Man(a1-3)[GlcNAc(b1-4)][Gal(b1-4)GlcNAc(b1-2)Man(a1-6)]Man(b1-4)GlcNAc(b1-4)GlcNAc
Method in brief: as §1

[18] = molecular target: Gal(b1-4)GlcNAc(b1-3)Gal(b1-4)GlcNAc(b1-2)Man(a1-3)[Gal(b1-4)GlcNAc(b1-3)Gal(b1-4)GlcNAc(b1-2)Man(a1-6)]Man(b1-4)GlcNAc(b1-4)GlcNAc
Method in brief: as §1

[19] = molecular target: Gal(b1-4)GlcNAc(b1-3)Gal(b1-4)GlcNAc(b1-3)[Gal(b1-4)GlcNAc(b1-3)Gal(b1-4)GlcNAc(b1-6)]GalNAc
Method in brief: as §1

Gal(b1-4)GlcNAc6P = molecular target: Gal(b1-4)GlcNAc6P
Method in brief: as §1

Gal3S(b1-3)GalNAc = molecular target: Gal3S(b1-3)GalNAc
Method in brief: as §1

Gal3S4S(b1-4)GlcNAc = molecular target: Gal3S4S(b1-4)GlcNAc
Method in brief: as §1

GalNAc(a1-3)Gal = molecular target: GalNAc(a1-3)Gal
Method in brief: as §1

GalNAc(b1-3)GalNAc = molecular target: GalNAc(b1-3)GalNAc
Method in brief: as §1

[20] = molecular target: GlcNAc(b1-2)Man(a1-3)[GlcNAc(b1-2)Man(a1-6)]Man(b1-4)GlcNAc(b1-4)GlcNAc
Method in brief: as §1

[21] = molecular target: GlcNAc(b1-2)Man(a1-3)[GlcNAc(b1-4)][GlcNAc(b1-2)Man(a1-6)]Man(b1-4)GlcNAc(b1-4)GlcNAc
Method in brief: as §1

[22] = molecular target: GlcNAc(b1-2)[GlcNAc(b1-4)]Man(a1-3)[GlcNAc(b1-4)][GlcNAc(b1-2)[GlcNAc(b1-6)]Man(a1-6)]Man(b1-4)GlcNAc(b1-4)[Fuc(a1-6)]GlcNAc
Method in brief: as §1

[23] = molecular target: GlcNAc(b1-3)Gal(b1-4)GlcNAc(b1-3)Gal(b1-4)GlcNAc(b1-2)Man(a1-3)[GlcNAc(b1-3)Gal(b1-4)GlcNAc(b1-3)Gal(b1-4)GlcNAc(b1-2)Man(a1-6)]Man(b1-4)GlcNAc(b1-4)[Fuc(a1-6)]GlcNAc
Method in brief: as §1

[24] = molecular target: GlcNAc(b1-3)Gal(b1-4)GlcNAc(b1-6)[GlcNAc(b1-3)Gal(b1-3)]GalNAc
Method in brief: as §1

[25] = molecular target: GlcNAc(b1-4)GlcNAc(b1-4)GlcNAc
Method in brief: as §1

Kdn(a2-3)Gal(b1-3)GalNAc = molecular target: Kdn(a2-3)Gal(b1-3)GalNAc
Method in brief: as §1

Kdn(a2-6)Gal(b1-4)GlcNAc = molecular target: Kdn(a2-6)Gal(b1-4)GlcNAc
Method in brief: as §1

[26] = molecular target: Man(a1-2)Man(a1-3)[Man(a1-2)Man(a1-6)]Man(a1-6)[Man(a1-2)Man(a1-2)Man(a1-3)]Man(b1-4)GlcNAc(b1-4)GlcNAc
Method in brief: as §1

[27] = molecular target: Man(a1-3)[Man(a1-6)]Man(a1-6)[Man(a1-2)Man(a1-3)]Man(b1-4)GlcNAc(b1-4)GlcNAc
Method in brief: as §1

[28] = molecular target: Neu5Ac(a2-3)Gal(b1-4)GlcNAc(b1-3)Gal(b1-4)GlcNAc(b1-2)Man(a1-3)[Neu5Ac(a2-3)Gal(b1-4)GlcNAc(b1-3)Gal(b1-4)GlcNAc(b1-2)Man(a1-6)]Man(b1-4)GlcNAc(b1-4)GlcNAc
Method in brief: as §1

[29] = molecular target: Neu5Ac(a2-3)Gal(b1-4)GlcNAc(b1-3)Gal(b1-4)GlcNAc(b1-3)Gal(b1-4)GlcNAc(b1-2)Man(a1-3)[Neu5Ac(a2-3)Gal(b1-4)GlcNAc(b1-3)Gal(b1-4)GlcNAc(b1-3)Gal(b1-4)GlcNAc(b1-2)Man(a1-6)]GalNAc
Method in brief: as §1

[30] = molecular target: Neu5Ac(a2-3)Gal(b1-4)GlcNAc(b1-3)Gal(b1-4)GlcNAc(b1-3)[Neu5Ac(a2-3)Gal(b1-4)GlcNAc(b1-3)Gal(b1-4)GlcNAc(b1-6)]GalNAc
Method in brief: as §1

[31] = molecular target: Neu5Ac(a2-3)GalNAc(b1-4)GlcNAc
Method in brief: as §1

[32] = molecular target: Neu5Ac(a2-3)[GalNAc(b1-4)]Gal(b1-4)Glc
Method in brief: as §1

[33] = molecular target: Neu5Ac(a2-3)[GalNAc(b1-4)]Gal(b1-4)GlcNAc(b1-3)GalNAc
Method in brief: as §1

[34] = molecular target: Neu5Ac(a2-6)Gal(b1-4)GlcNAc(b1-3)Gal(b1-4)GlcNAc(b1-3)GalNAc
Method in brief: as §1

[35] = molecular target: Neu5Ac(a2-6)Gal(b1-4)GlcNAc(b1-3)Gal(b1-4)GlcNAc(b1-3)[Neu5Ac(a2-6)Gal(b1-4)GlcNAc(b1-3)Gal(b1-4)GlcNAc(b1-6)]GalNAc
Method in brief: as §1

[36] = molecular target: Neu5Ac(a2-6)Gal(b1-4)GlcNAc(b1-6)[Gal(b1-3)GlcNAc(b1-3)]Gal(b1-4)Glc
Method in brief: as §1

[37] = molecular target: Neu5Ac(a2-6)GlcNAc(b1-4)GlcNAc
Method in brief: as §1

[38] = molecular target: Neu5Ac(a2-8)Neu5Ac(a2-3)Gal(b1-4)Glc
Method in brief: as §1

[39] = molecular target: Neu5Ac(a2-8)Neu5Ac(a2-8)Neu5Ac
Method in brief: as §1

Neu5Ac(b1-6)GalNAc = molecular target: Neu5Ac(b1-6)GalNAc
Method in brief: as §1

B1: ABA (Agaricus bisporus), Q00022 (protein)
chain: MTYTISIRVYQTTPKGFFRPVERTNWKYANGGTWDEVRGEYVLTMGGSGTSGSLRFVSSDTDESFVATFGVHNYKRWCDIVTNLTNEQTALVINQEYYGVPIRDQARENQLTSYNVANAKGRRFAIEYTVTEGDNLKANLIIG
- glycan array binding signal (z-score) [1]: -0.201
- glycan array binding signal (z-score) [2]: 0.475
- glycan array binding signal (z-score) [3]: -0.192
- glycan array binding signal (z-score) [4]: -0.172
- glycan array binding signal (z-score) [5]: -0.048
- glycan array binding signal (z-score) [6]: -0.157
- glycan array binding signal (z-score) [7]: -0.289
- glycan array binding signal (z-score) [8]: 0.231
- glycan array binding signal (z-score) [9]: -0.239
- glycan array binding signal (z-score) [10]: -0.155
- glycan array binding signal (z-score) [11]: -0.058
- glycan array binding signal (z-score) (Gal(a1-3)Gal(b1-3)GlcNAc): -0.192
- glycan array binding signal (z-score) (Gal(a1-3)GalNAc): -0.118
- glycan array binding signal (z-score) [12]: 3.56
- glycan array binding signal (z-score) [13]: 3.27
- glycan array binding signal (z-score) [14]: -0.245
- glycan array binding signal (z-score) [15]: -0.25
- glycan array binding signal (z-score) (Gal(b1-4)Glc6S): -0.203
- glycan array binding signal (z-score) [16]: 2.81
- glycan array binding signal (z-score) [17]: -0.25
- glycan array binding signal (z-score) [18]: 2.52
- glycan array binding signal (z-score) [19]: 1.8
- glycan array binding signal (z-score) (Gal(b1-4)GlcNAc6P): -0.104
- glycan array binding signal (z-score) (Gal3S(b1-3)GalNAc): 2.46
- glycan array binding signal (z-score) (Gal3S4S(b1-4)GlcNAc): -0.254
- glycan array binding signal (z-score) (GalNAc(a1-3)Gal): -0.234
- glycan array binding signal (z-score) (GalNAc(b1-3)GalNAc): 0.071
- glycan array binding signal (z-score) [20]: 5.72
- glycan array binding signal (z-score) [21]: 2.54
- glycan array binding signal (z-score) [22]: -0.287
- glycan array binding signal (z-score) [23]: 1.39
- glycan array binding signal (z-score) [24]: 2.74
- glycan array binding signal (z-score) [25]: -0.093
- glycan array binding signal (z-score) (Kdn(a2-3)Gal(b1-3)GalNAc): 0.099
- glycan array binding signal (z-score) (Kdn(a2-6)Gal(b1-4)GlcNAc): -0.239
- glycan array binding signal (z-score) [26]: 0.46
- glycan array binding signal (z-score) [27]: 2.82
- glycan array binding signal (z-score) [28]: 2.72
- glycan array binding signal (z-score) [29]: 2.8
- glycan array binding signal (z-score) [30]: 0
- glycan array binding signal (z-score) [31]: -0.276
- glycan array binding signal (z-score) [32]: -0.249
- glycan array binding signal (z-score) [33]: 1.31
- glycan array binding signal (z-score) [34]: -0.201
- glycan array binding signal (z-score) [35]: 2.26
- glycan array binding signal (z-score) [36]: -0.255
- glycan array binding signal (z-score) [37]: -0.229
- glycan array binding signal (z-score) [38]: -0.267
- glycan array binding signal (z-score) [39]: -0.247
- glycan array binding signal (z-score) (Neu5Ac(b1-6)GalNAc): -0.191
